# Reference: the supplement of paper PMC6555819
# Tested on: VDR:RXRa (NR concentration 270 nM, RXRa partner concentration 90 nM)
# Test: PBM binding z-score (relative to random genomic background probes); higher = stronger binding; sequences stand for … in GC…GCGATTGACAGCGTAGAATGAAGG
# Procedure: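 Protein-binding microarray (Agilent 4x180K custom design, double-stranded 60-nt probes: 5' GC cap, 34-nt variable region, 24-nt constant primer region; full probe sequence given). Purified or IVT nuclear receptor:RXRα heterodimers (3:1 NR:RXRα, mostly 270:90 nM) or homodimers were incubated for 1 h in PBS with 2% milk and no ligand, then detected with Alexa488 antibodies. Fluorescence from o1-orientation probes (~5 replicates averaged) was converted to z-scores against 500 random hg19 background probes. Variable regions are seed direct-repeat (DR0–DR5) sites, all their single-nucleotide variants and half-site ablations.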
row,Sequence,PBM binding z-score
1,CCTATTGGGCCAAGGTCATTGATCAGTCAAAGCA,3.29
2,TCGAGTAGGTTACCAATGGGGCATTCAGCTTTCT,0.0745
3,ACTAGTTGGTCAGCAGAGGTCACACACAATTCGG,4.87
4,TGTCAAAGTTCAAAGGTAACGCAAGTATCCACAC,5.17
5,AGAATGAGGTTACCAAAGATAAGGGAAACGCTTG,1.07
6,GGAATGAGGGCAAAGTTGATAGCATCTGTCGACG,1.82
7,CAAACTAGGTCACGGTCAAAGTCGGTTTGTGCCA,3.33
8,TTACGAAGGTGAGCTGAGGTCGTTGATCCAACTC,4.16
9,ACTTACGGGTCAACGAGGATATAGCACGCGTATA,6.51
10,ATCTCTAGGTAAAAGTTGAGTGAATCCCGAGGAT,-0.00666
11,CGTCCACGGTCAATGCTAGGTCAGTGAAAGCATT,0.36
12,ATATGTAGGTTAAGGGTCATACAGGTTGGTTCGC,5.42
13,CCTATTAGTAGACCATAAGGGCAACCGAAGCTCG,0.553
14,CCGCCTAGGTCAGGGCCAGTATAGGAGGAACGTT,0.294
15,TTACCAAGCTGAGCTGAGGTCGTTGATCCAACTC,0.877
16,GCGACTGGGGCATCAGCAGGTTACAATAACTTAA,-0.29
17,CGAACGAGCGCATGAGTTGATAGCAAATGCCGAT,-0.307
18,GATACAGGGTCAGCTAGAGGCCAGATTATGGAAA,3.57
19,TAGCCTAGGTCTGATCGGGCCAGTATACGCTATA,-0.771
20,GCTAACGGGTCAAAGGTTATAGCATGAATAGAAT,4.9

row,Sequence,PBM binding z-score
1,GGAACGAGGGCAAGTTGGTAGCAGAGTTTGATGG,1.03
2,AGAACGAGGGCACGCTGAGGTGATAGCAGAGTAG,1.78
3,ATCCAAAGGTCGTGAGGTGAGTATACAGAAAGGC,3.91
4,TAGCCTAGGTCATTCAGGGGCCATTATAGAAAGC,4.23
5,ACTAGCAGGCCAAGTTTGGCTCACTCAAACAAAG,-0.767
6,ACAGACAGGTGAGTGAAGGTAACGCAGCTGGACG,-0.28
7,CCTACTGGGCCATGCAGAGGTCATTGATCATATG,3.86
8,TCTTGTAGGTCAACAGGAGGTTAAGAAAGATCGA,3.79
9,ATCGCTAGGTAAAGTTCAGTGAAAGATCGATAGA,0.735
10,GCTGCTAGATCAACTGATGGTCAGCTAAAGCTCG,-0.766
11,ATCTCTAGGAAAGACTCAGTTCAGTGAAGAACGC,0.436
12,CTCGAAAGGTCGTGCTCAGGTGAGAATACCAAAC,3.39
13,TCTGCTAGGGCAACGATGGTCAGCTAATCTGCTA,-0.552
14,CCAGCCAGGTGAGAAGGTAACTCAGCCTCGATTA,-0.314
15,TCGAGAAGGTTAGTCGGGGCATTCAGCCAACATA,3.71
16,ATAATGAGGTTATTAAGATCAGGGAATTGCGGTC,2.88
17,CGTCCAAGGTCAGTGCTAGGTCAGTGAAAGCATT,3.71
18,CTACCAAGGTGAACTAGGTCGTTGATTACTATTC,3.56
19,GCGACTGGGGCATAGCAGGTTACCATAAGGTTGG,-0.336
20,TAGCCTAGGTCATTCAGCGGCCAGTATAGAAAGC,2.62
